Here are results for 14 molecules from paper PMC5540273 (PLoS ONE, 2017).

Some test systems named below: PIK3C2G; PIK3CA; PIK3CB; PIK3CD; PIK3CG; PIKFYVE; PIM1; PIM2; PIM3.
Holding throughout (details): concentration: 1 μM,replicates: in singlicate; n = 1
A further test concerns T1, PIK4CB.
T1 construct: gene PI4KB
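Further: KINOMEscan kinase panel screen.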

With `Cl.Cl.NC[C@H](Cc1ccc(C(F)(F)F)cc1)NC(=O)c1cc(Br)c(-c2ccnc3[nH]ccc23)s1` [GSK1487252], the “%Inh” value with PIK3C2G amounted to 61%; in the test on PIK3CA, 0%; with PIK3CB, 0%; with PIK3CD, 0%; in the test on PIK3CG it was 0%; with PIK4CB, 0%. In addition, the “%Inh” value is 12% with PIKFYVE, 35% in the test on PIM1, 0% with PIM2 and 0% in the test with PIM3.
Regarding `Cc1ccc2c(-c3ccncc3)c(-c3ccc(F)cc3)nn2c1.Cl` [GW461484], the “%Inh” value is recorded as 0% in the test with PIK3C2G; 0% with PIK3CA; 25% with PIK3CB; 0% in the test with PIK3CD; 1% in the test with PIK3CG; 0% in the test with PIK4CB. The “%Inh” value with PIKFYVE amounted to 0%; in the test on PIM1, 0%; in the test on PIM2, 0%; with PIM3, 16%.
On to `Cl.Cl.Nc1nc(-c2ccc3c(N)n[nH]c3c2)cc(N2CCCC(NC(=O)c3ccccc3)C2)n1` (centres unmarked) [GSK2286775], for which the “%Inh” value with PIK3C2G is given as 43%; with PIK3CA, 14%; in the test on PIK3CB, 0%; in the test on PIK3CD it was 2%; in the test with PIK3CG it was 4%; with PIK4CB, 27%. For the same molecule, the “%Inh” value in the test on PIKFYVE was found to be 6%; in the test with PIM1 it was 25%; in the test on PIM2, 0%; with PIM3 it was 25%.
Take `O=C(NCCCN1CCOC1=O)c1cnc(NCc2cc(Cl)ccc2Cl)nc1NC1CCCC1`: the “%Inh” value in the test with PIK3C2G was found to be 8%; with PIK3CA, 0%; with PIK3CB it was 2%; in the test on PIK3CD, 0%; with PIK3CG it was 0%; with PIK4CB, 12%. Moreover, the “%Inh” value came out at 36% in the test on PIKFYVE, 9% in the test with PIM1, 16% in the test with PIM2 and 10% in the test on PIM3.
In the case of `C[C@H]1Oc2cc(cnc2N)-c2c(nn(C)c2C#N)CN(C)C(=O)c2ccc(F)cc21`, the “%Inh” value in the test with PIK3C2G is 20%; in the test with PIK3CA, 0%; in the test with PIK3CB, 0%; in the test on PIK3CD, 0%; in the test with PIK3CG, 0%; with PIK4CB, 0%. Further, the “%Inh” value stood at 19% with PIKFYVE, 21% with PIM1, 19% in the test on PIM2 and 12% in the test with PIM3.
With `C=CC(=O)Nc1cc2c(Nc3ccc(F)c(Cl)c3)ncnc2cc1OCCCN1CCOCC1` [GW781483], the “%Inh” value with PIK3C2G is recorded as 0%; in the test on PIK3CA, 0%; in the test on PIK3CB it was 60%; with PIK3CD, 0%; in the test with PIK3CG, 42%; in the test with PIK4CB, 21%. Also, the “%Inh” value in the test on PIKFYVE is given as 20%; in the test on PIM1, 2%; in the test on PIM2, 0%; in the test on PIM3, 0%.
Take `Cc1n[nH]c2ccc(-c3cc(OC[C@@H](N)Cc4ccccc4)cnc3-c3ccoc3)cc12.O=C(O)C(F)(F)F.O=C(O)C(F)(F)F` [GSK507358]: the “%Inh” value in the test with PIK3C2G, in the test with PIK3CA, with PIK3CB, in the test on PIK3CD, in the test on PIK3CG and in the test on PIK4CB was 0% in each case. For the same molecule, the “%Inh” value in the test with PIKFYVE is recorded as 8%; in the test with PIM1, 29%; in the test on PIM2, 90%; in the test on PIM3, 47%.
Take `CC(C)N1C(=O)Cc2cc(Nc3ncc(C(F)(F)F)c(NCc4cccc(S(C)(=O)=O)c4)n3)ccc21`: the “%Inh” value in the test on PIK3C2G is recorded as 28%; with PIK3CA it was 6%; in the test on PIK3CB, 29%; with PIK3CD, 0%; with PIK3CG, 5%; with PIK4CB, 28%. The “%Inh” value in the test on PIKFYVE is reported as 27%; in the test on PIM1, 5%; in the test with PIM2, 0%; in the test with PIM3 it was 9%.
For the molecule `Cc1cc(C(=O)Nc2ccc(Oc3ccc4nc(NC(=O)C5CC5)cn4n3)cc2)nn1-c1ccccc1`, the “%Inh” value in the test on PIK3C2G was 2%; in the test with PIK3CA, 0%; in the test with PIK3CB, 0%; in the test with PIK3CD it was 0%; in the test on PIK3CG, 0%; in the test with PIK4CB, 0%. In addition, the “%Inh” value in the test with PIKFYVE is 1%; in the test on PIM1 it was 2%; in the test with PIM2, 2%; in the test on PIM3, 0%.
As to `C[C@@H](Oc1cc(-c2cnn(C3CCNCC3)c2)cnc1N)c1c(Cl)ccc(F)c1Cl`, the “%Inh” value worked out at 8% with PIK3C2G; 14% in the test on PIK3CA; 18% with PIK3CB; 0% in the test on PIK3CD; 9% in the test with PIK3CG; 3% with PIK4CB. Further, the “%Inh” value with PIKFYVE was found to be 5%; in the test with PIM1 it was 0%; in the test on PIM2, 0%; in the test on PIM3 it was 3%.
With `CCN(CC)CCCCNc1ncc2cc(-c3c(Cl)cccc3Cl)c(NC(=O)NC(C)(C)C)nc2n1`, the “%Inh” value with PIK3C2G is listed as 6%; in the test on PIK3CA it was 8%; in the test with PIK3CB, 91.6%; in the test with PIK3CD it was 15%; in the test with PIK3CG it was 2%; in the test on PIK4CB it was 0%. Also, the “%Inh” value was 21% in the test with PIKFYVE, 0% in the test on PIM1, 13% in the test on PIM2 and 0% in the test with PIM3.
`CC(C)Nc1cc(-c2ccc3c(N)n[nH]c3c2)nc(N)n1` [GSK2221681]: the “%Inh” value with PIK3C2G was determined as 0%; in the test with PIK3CA it was 0%; in the test on PIK3CB, 0%; with PIK3CD it was 0%; in the test with PIK3CG it was 0%; with PIK4CB, 7%. The “%Inh” value with PIKFYVE stood at 0%; in the test on PIM1, 15%; in the test with PIM2, 0%; in the test on PIM3 it was 0%.
In the case of `CN(C)CC(O)COc1ccc(Nc2nccc(-c3cnn4nc(N5CCOCC5)ccc34)n2)cc1` (centres unmarked) [GW767488], the “%Inh” value in the test on PIK3C2G was found to be 20%; with PIK3CA, 33%; in the test with PIK3CB it was 35%; in the test on PIK3CD, 37%; in the test with PIK3CG it was 63%; with PIK4CB, 46%. Also, the “%Inh” value was 68% with PIKFYVE, 15% with PIM1, 0% with PIM2 and 35% with PIM3.
For `CNC(=O)c1ccccc1Sc1ccc2c(/C=C/c3ccccn3)n[nH]c2c1`, the “%Inh” value with PIK3C2G was found to be 0%; in the test with PIK3CA, 0%; in the test with PIK3CB, 0%; in the test with PIK3CD, 11%; in the test with PIK3CG, 2%; in the test on PIK4CB, 0%. Also, the “%Inh” value in the test on PIKFYVE is listed as 43%; with PIM1 it was 0%; in the test on PIM2, 0%; with PIM3 it was 6%.
